Records with an inconclusive call do not appear. A call without a number means that no potency is given here. The source made the active and inactive calls. Calls come from the whole dose curve; as a rule, active = well fitted cell-killing curve with a large enough effect in the repeat runs; inconclusive = weak or mixed curves; inactive = flat fitted curve, though single readings scatter.
Test: qHTS assay to identify small molecule antagonists of the TGF-beta/Smad signaling pathway - cell viability counter screen (AID 1346824); note: nearly all actives have a fitted effect of over 50% in size
Conditions: SBE-bla HEK293T viability, CellTiter-Glo luminescence; series mostly up to 76.8 µM
Description: U.S. Tox21 Program National Center for Advancing Translational Sciences [NCATS] NIH Chemical Genomics Center [NCGC] U.S. Environmental Protection Agency [EPA] National Institutes of Environmental Health Sciences [NIEHS] National Toxicology Program [NTP] U.S. Food and Drug Administration [FDA] Tox21 Assay Overview: Transforming growth factor beta (TGF-beta) superfamily consists of a large number of structurally related dimeric proteins that act as hormones or local mediators in regulating a wide range of biological functions. This superfamily includes TGF-betas themselves, the bone morphogenetic proteins (BMPs) and the activins. These ligands induce oligomerization of serine/threonine receptor kinases and phosphorylate the cytoplasmic signaling molecules of Smad protein family. CellSensor SBE-bla HEK 293T cell line (Life Technologies, Carlsbad, CA), responsive to TGF-beta was used to screen Tox21 10K compound library for identification of agonists/antagonists of the Smad signaling pathway. This cell line contains a beta-lactamase reporter gene under control of the Smad binding element (SBE) stably integrated into HEK 293T cells. Also cytotoxicity of the compounds was tested in parallel by measuring the cell viability using CellTiter-Glo assay system in the same wells.
Tox21 Assay Protocol Summary: SBE-bla HEK 293T cells were dispensed at 4,000/well in 5 uL of assay medium into black wall/clear-bottom 1536-well plates using a Multidrop Combi (ThermoFisher Scientific, Waltham, MA) dispenser. After the assay plates were incubated at 37 C and 5% CO2 for an overnight, 23 nL of compounds dissolved in DMSO, positive controls or DMSO only was transferred to the assay plate by a Pintool station (Kalypsys, San Diego, CA). Compound transfer was followed by the addition of 1 uL of 0.25 ng/mL TGF-beta1 or assay buffer using two separate tips of Flying Reagent Dispenser (FRD, Aurora Discovery, San Diego, CA). The assay plates were incubated at 37 C and 5% CO2 for 5 hr. One uL of LiveBLAzer B/G FRET substrate (Life Technologies) was added using a Flying Reagent Dispenser (FRD, Aurora Discovery, San Diego, CA) and the plates were incubated at room temperature for 2 hr. Fluorescence intensity (405 nm excitation, 460 nm and 530 nm emissions) was measured using an Envision plate reader (PerkinElmer, Shelton, CT). For cytotoxicity read, 4 uL of CellTiter-Glo reagent (Promega Corporation, Madison, WI) was added to each well of the assay plates using FRD. After 30 min incubation at room temperature, the luminescence intensity was measured using ViewLux plate reader (PerkinElmer).
Potency is the fitted concentration of half-maximal effect.

SMILES | Potency
CC(C)[C@H](C(=O)O[C@H](C#N)c1cccc(Oc2ccccc2)c1)c1ccc(Cl)cc1 | inactive
C=CC(=O)OCCCCOC(=O)C=C | inactive
CC(=O)c1cc(C(C)(C)C)cc2c1CCC2(C)C | inactive
BrC(Br)C(Br)(Br)Br | inactive
CCCCCCCCCCCCCCC(Br)C(=O)O (stereo not given) | inactive
N#Cc1ccccc1Cl | inactive
Nc1c(Oc2ccccc2)cc(O)c2c1C(=O)c1ccccc1C2=O | inactive
N#CCc1ccc(Cl)cc1 | inactive
CCOP(=S)(OCC)OC(Cl)C(Cl)(Cl)Cl (stereo not given) | inactive
O=C(NC(=O)c1c(F)cccc1F)Nc1cc(Cl)c(OC(F)(F)C(F)F)c(Cl)c1 | inactive
CN(C)[C@@H]1C(=O)C(C(N)=O)=C(O)[C@@]2(O)C(=O)C3=C(O)c4c(O)ccc(Cl)c4[C@@](C)(O)[C@H]3C[C@@H]12 | inactive
CC1(C)C(/C=C(\Cl)C(F)(F)F)C1C(=O)OC(C#N)c1cccc(Oc2ccccc2)c1 (stereo not given) | inactive
CCc1nn(C)c(C(=O)NCc2ccc(C(C)(C)C)cc2)c1Cl | 0.389 µM (active)
N#Cc1ccc(O)cc1 | inactive
Oc1c(Cl)c(Cl)cc(Cl)c1Cl | inactive
COc1ccc([N+](=O)[O-])cc1O | inactive
O=C(O)c1cc[c]([Hg][Cl])cc1 | inactive
ClC1=C(Cl)C2(Cl)C3C(Cl)C(Cl)CC3C1(Cl)C2(Cl)Cl (stereo not given) | inactive
Cc1ccc(CCl)cc1 | inactive
O=c1c(C2CC(c3ccc(-c4ccc(Br)cc4)cc3)Cc3ccccc32)c(O)sc2ccccc12 (stereo not given) | inactive

SMILES | Potency
N#CCCSCCC#N | inactive
c1ccc2c(c1)OCC(C1=NCCN1)O2 (stereo not given) | inactive
CCCCOCN(C(=O)CCl)c1c(CC)cccc1CC | inactive
NNC(=O)c1ccccc1 | inactive
CC1(C)CN=C(NN=C(/C=C/c2ccc(C(F)(F)F)cc2)/C=C/c2ccc(C(F)(F)F)cc2)NC1 | 38.9 µM (active)
COP(N)(=S)OC | inactive
O=C1C=CC(=O)c2ccccc21 | 24.5 µM (active)
CCCCCCCCCBr | inactive
CCOC(=O)OC1=C(c2cc(C)ccc2C)C(=O)NC12CCC(OC)CC2 (stereo not given) | inactive
CC(C)[C@H](C(=O)OC(C#N)c1cccc(Oc2ccccc2)c1)c1ccc(OC(F)F)cc1 (stereo not given in full) | inactive
O=C(CBr)c1ccc(O)cc1 | inactive
CC1(C)[C@H](C(=O)O[C@H](C#N)c2cccc(Oc3ccccc3)c2)[C@@H]1/C=C(\Cl)C(F)(F)F | inactive
SCc1ccco1 | inactive
COP(=S)(OC)Oc1cc(Cl)c(Br)cc1Cl | inactive
CC[C@H]1C[C@@H]2C[C@H]3c4[nH]c5ccc(OC)cc5c4CCN(C2)[C@@H]13 | inactive
O=C(Cl)c1ccc(Cl)cc1 | inactive
O=[N+]([O-])c1cc(Cl)ccc1Cl | inactive
O=[N+]([O-])c1cc(C(F)(F)F)c(Cl)c([N+](=O)[O-])c1Cl | 49 µM (active)
CN(C)c1ccc(N=Nc2ccccc2)cc1 | inactive
CCOP(=S)(OCC)SCCS(=O)(=O)CC | inactive

— PubChem BioAssay (Tox21)
